Ecoli rRNA inh: reduced GFP signal of wild-type E. coli, primary screen, bacterial rRNA inhibitor project, GFP/RFP fluorescence, OD600, single point | E. coli WT GFP vs humanized-ribosome RFP mutants, 24 h; active compounds read low; DMSO median 0, no signal -100 | GFP signal change (wild-type ribosome), % (test concentration not listed) | hit rate 1.6% among 350,000 | AID 720706, 2013;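 active = significant combined selectivity score with lowered wild-type GFP, culture density cut under 30%, mutant RFP and density less affected; inactive = any of these conditions unmet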
esBAF inh: Bmi1 luciferase reporter increase in mESCs, primary screen, esBAF inhibitor project, mouse ES cells, Bmi1 luciferase knock-in, single point | AID 602393, 2012 | reporter increase, % at 12.5 µM | 24 h; 100% = twice the neutral-well signal | hit rate 2% among 350,000; in the data active = activation above about 40%; inconclusive = no clear call, values can overlap the other calls;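 note: a rise in the Bmi1 reporter signal indicates esBAF inhibition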
MITF TRPM1 HTS: activators of MITF-driven TRPM1 promoter reporter, primary screen, cell-based, SK-MEL-5, luciferase, single point; SK-MEL-5 TRPM1-promoter luciferase, 24 h; % of positive control, neutral wells = 0; activation, % at 12.5 µM; hit rate 0.75% among 300,000;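 active = mean activation of at least 80% with every replicate also reaching 80%; inconclusive = mean reaches 80% but some replicate falls short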
MLL AF4-AF9 inh: inhibitors of AF4 peptide binding to AF9, primary screen, biochemical, AlphaScreen, biotin-AF4 peptide, FLAG-AF9, single point; Protein AF-9 (Homo sapiens), P42568; inhibition, % at 10 µM; hit rate 0.47% among 350,000;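 active = every replicate reaching a set inhibition limit, whatever the replicate mean, cut at about 25% in these data; inconclusive = mean inhibition reaches that limit but some replicates miss it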
Target sequence (P42568 whole entry, looked up): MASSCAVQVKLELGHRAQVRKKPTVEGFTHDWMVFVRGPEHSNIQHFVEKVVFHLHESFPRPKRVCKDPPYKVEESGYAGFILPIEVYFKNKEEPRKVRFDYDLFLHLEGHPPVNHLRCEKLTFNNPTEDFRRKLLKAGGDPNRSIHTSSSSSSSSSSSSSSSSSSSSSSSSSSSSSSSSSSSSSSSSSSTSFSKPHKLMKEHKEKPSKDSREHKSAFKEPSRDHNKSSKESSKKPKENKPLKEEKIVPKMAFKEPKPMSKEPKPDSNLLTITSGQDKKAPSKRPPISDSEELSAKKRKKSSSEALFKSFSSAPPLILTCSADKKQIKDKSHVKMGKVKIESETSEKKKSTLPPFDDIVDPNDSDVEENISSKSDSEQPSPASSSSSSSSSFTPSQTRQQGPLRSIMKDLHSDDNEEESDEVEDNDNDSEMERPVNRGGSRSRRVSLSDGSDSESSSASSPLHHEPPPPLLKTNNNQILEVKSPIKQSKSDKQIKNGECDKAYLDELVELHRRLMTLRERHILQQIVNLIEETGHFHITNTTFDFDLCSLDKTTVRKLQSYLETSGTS
Wnt act: Wnt/beta-catenin pathway activators, primary screen, cell-based, plate reader, single point | Wnt/beta-catenin reporter cell assay, activator | activation, % at 9.35 µM | hit rate 1.2% among 300,000; in the data active = activation above about 30%, passing the limit was not always enough; inconclusive = no clear call, values can overlap the other calls
A number is an active result; - = inactive; ? = inconclusive; . = no result given. Hits are enriched below; roughly 3.7% of the tested compounds scored in any of these assays.

SMILES	Ecoli rRNA inh	esBAF inh	MITF TRPM1 HTS	MLL AF4-AF9 inh	Wnt act
Nn1c(SCC(=O)N2CCCC2)nnc1C1CCCCC1	-	-	.	-	-
Cc1cc(C)c2nc(NCc3ccccc3O)sc2c1	-	45	95	-	-
CC(=O)Nc1ccccc1C(=O)C(=O)Nc1cccc(C(=O)NC2CC2)c1	.	48	-	.	.
CC(C)(C)c1cc(OC(=O)C2CCCC2)ccc1O	-	-	-	-	-
Cc1onc(-c2ccccc2Cl)c1C(=O)NCC1CCCO1 (stereo not drawn)	.	-	-	.	.
O=C(c1ccccc1)c1cc2cc(Cl)ccc2[nH]1	-	-	-	-	-
Cc1ccc(NC(=O)c2ccc([N+](=O)[O-])cc2)cc1S(=O)(=O)N(C)C	-	49	-	-	-
CCNC1(C(N)=O)CCN(Cc2ccccc2)CC1	-	-	-	-	-
Cc1[nH]c2ccccc2c1C(=O)C(=O)N1CCOCC1	-	-	-	-	-
Oc1ccc(NC(=S)N=Nc2c(O)[nH]c3ccc(Br)cc23)cc1	-23	-	-	-	-
CCCOC(=O)c1ccc(NC(=O)C(CC)CC)cc1	.	51	-	.	.
Cc1cc(/C=C(\C#N)C(=O)NCCc2c[nH]c3ccccc23)c(C)n1C	-38.5	.	-	-	-
O=[N+]([O-])c1nn(-c2ccc(Cl)cc2)n(O)c1=NCc1cccnc1	-19	.	-	-	-
O=C(O)c1ccc(/C=C2\COc3ccccc3C2=O)cc1	-	-	-	-	-
O=C(Nc1ccc2ccccc2n1)c1ccccc1Cl	-	-	-	-	36
CCCN1[C@@H]2c3ccc(-c4ccccc4OC)c(=O)n3C[C@H]1[C@H](CO)[C@H]2C(=O)N1CCOCC1	-	.	.	-	.
Cc1cc(S(=O)(=O)NCC2CCCO2)c(C)cc1Br (stereo not drawn)	-	-	.	-	-
C[C@@H]1CN([C@@H](C)CO)C(=O)c2cc(NS(=O)(=O)c3cccs3)ccc2O[C@@H](C)CCCCO[C@H]1CN(C)Cc1ccc(C(F)(F)F)cc1	-	-	.	-	.
O=C(c1csc(Nc2cccc3ccccc23)n1)N1CCCC1	-32	-	-	-	-
O=C(COC(=O)C1CC2CCCC(C1)C2=O)Nc1nc(-c2ccc(F)c(F)c2)cs1 (stereo not drawn)	-	70	-	-	-
COc1ccc(C=C(C(C)=O)C(=O)c2ccccc2)cc1	-	.	.	-	-
CCN(CC(=O)Nc1ccccc1OC)CC(=O)Nc1ccccc1C(F)(F)F	-	.	-	-	-
O=C(NC1CCCC1)C1C(c2ccccc2)=Nc2ccccc2N1C(=O)c1ccc(C(F)(F)F)cc1 (stereo not drawn)	.	.	.	.	-
O=C(Nc1ccc2c(c1)OCO2)c1noc2c1CCCC2	-	-	-	-	38
O=C(Nc1ccc(Cl)cn1)c1cccc(F)c1	.	-	-	.	.
SMILES	Ecoli rRNA inh	esBAF inh	MITF TRPM1 HTS	MLL AF4-AF9 inh	Wnt act
CCOC(=O)c1sc(NC(=O)Nc2ccccc2Cl)cc1C	.	.	-	.	-
COc1ccc(C2CC(c3ccc4ccccc4c3)=NN2C(=O)CNC2CCCCC2)cc1 (stereo not drawn)	-	.	-	28	-
O=C1c2ccccc2NC(c2ccc(Cl)cc2Cl)N1O (stereo not drawn)	.	-	-	.	.
CCOC(=O)N1CCC2(CC1)C(C#N)=C(N)Oc1n[nH]c(CSc3ccc(C)cc3)c12	.	-	.	.	69.8
CC(C)n1c(C(=O)OCC(=O)NCc2ccc3c(c2)OCO3)cc2sccc21	-25.4	-	-	-	-
COc1ccccc1-n1cc(CN2CCc3onc(-c4ccc(Br)cc4)c3C2=O)nn1	.	.	.	.	-
CCCC(=O)Nc1ccc2c(c1)C(=O)N(C)C[C@H](OC)[C@@H](C)CN(Cc1ccc(-c3ccccn3)cc1)[C@H](C)CO2	-	-	.	-	.
CCn1c(C)nc2cc(C(=O)N/N=C/c3ccc(OC)c(O)c3)ccc21	-23.1	.	-	-	-
CCOC(=O)c1ccc(-c2nnc(-c3ccc(Cl)cc3Cl)o2)cc1	.	45	87	.	.
O=C1c2ccccc2C(=O)C1c1ccnc2ccccc12	.	-	-	.	43.4
CN=c1scc(-c2cccs2)n1/N=C/c1ccc(O)c(O)c1O	-	.	-	39.5	-
C[C@@H]1CN([C@@H](C)CO)C(=O)c2cc(NS(=O)(=O)c3ccc(Cl)cc3)ccc2O[C@@H](C)CCCCO[C@@H]1CN(C)Cc1ccc(C(F)(F)F)cc1	-	-	.	-	.
Fc1ccc(Nc2nc3ccccc3s2)cc1	-	46.5	-	-	-
CCc1nc2ccc(C(=O)NCCN(C)C)cn2c1N(CC)CCOC	-	-	.	-	-
COc1ccc(/C=N\NC(=O)c2cc(O)c(O)c(O)c2)cc1COc1ccc(C(=O)OCC(C)C)cc1	-	-	-	54	-
O=c1[nH]c2ccccc2nc1/C=C/c1ccccc1	-	.	-	-	?
CN(C)c1cccc(C(=O)n2cc(C(=O)c3cc(F)ccc3O)cn2)c1	.	51.8	-	.	.
CN1CCN(C(=O)CCCN2C(=O)/C(=C/c3cccc(Br)c3)SC2=S)CC1	-	-	-	27.4	-
Cc1cccc(S(=O)(=O)N2CC[C@@H]3[C@H](CO)Nc4ccc(-c5ccccc5F)cc4[C@@H]32)c1	-	-	.	.	.
Clc1ccc2nc(-c3cccc(Br)c3)c(Cc3ccsc3)n2c1	-	-	.	-	-
CC1CCN(CC(C)OC(=O)c2ccc3c(c2)OCCO3)CC1 (stereo not drawn)	-	-	-	-	-
Cc1cccc(C(=O)Nc2sc3c(c2C(=O)O)CCCC3)c1	-	71.9	-	-	-
Cc1[nH]c2ccccc2c1/C=N/NC(=O)c1cccs1	-24	.	-	-	-
C[C@@H]1CN([C@@H](C)CO)S(=O)(=O)c2ccc(C#CCN(C)C)cc2O[C@@H]1CN(C)Cc1ccc(F)cc1	-	-	.	-	.
O=c1[nH]c2ccccc2nc1/C=C(\O)c1cccs1	.	.	-	.	37
SMILES	Ecoli rRNA inh	esBAF inh	MITF TRPM1 HTS	MLL AF4-AF9 inh	Wnt act
CCN1C(=NCCc2c[nH]c3ccccc23)N[C@@H](c2ccccc2)[C@H](C(=O)OC)[C@H]1C	-	-	-	-	-
Cc1cccc(NC(=O)c2ccc(S(=O)(=O)N(C)C)cc2)n1	.	49.4	-	.	.
CC(=O)N(C)c1ccc(N=Cc2cc3c(cc2[N+](=O)[O-])OCO3)cc1	-	.	-	-	-
CCOc1ccc(/C(O)=C/C(=O)C(=O)Nc2ccc(S(=O)(=O)NC(C)=O)cc2)cc1	.	.	-	-	-
CN(C(=O)COC(=O)c1cnc(Cl)c(Cl)c1)C1CCCCC1	-14	-	-	-	-
CNC[C@H](CC1CCCCC1)NC[C@H](Cc1ccccc1)NCCC12CC3CC(CC(C3)C1)C2	-	-	-	39.9	-
Cn1nc(-c2ccccc2)c(CN2CCN(c3ncccn3)CC2)c1Cl	-34.1	.	-	-	-
C[C@H](CO)N1C[C@H](C)[C@@H](CN(C)Cc2ccc3c(c2)OCCO3)OCc2cnnn2CCCC1=O	-	-	.	-	-
O=C1CC(c2ccccc2)Oc2ccc(Cl)cc21 (stereo not drawn)	-	.	-	-	-
Cc1ccc(C(OC(=O)c2ccco2)C(=O)NC2CCCC2)cc1 (stereo not drawn)	-	-	-	-	-
Cc1noc(C)c1S(=O)(=O)N(C)C[C@@H]1Oc2ccc(N(C)C)cc2CC(=O)N([C@@H](C)CO)C[C@@H]1C	-	-	.	-	.
Cc1ccc(NC(=O)CO/N=C/c2ccc(N(C)C)cc2)cc1	-	.	-	-	-
Cc1nnc(NC(=O)CSc2nnc(CC(=O)Nc3ccccc3F)n2C)s1	-	-	-	53	-
CCOC(=O)c1sc(NC(=O)CCSC)nc1C	.	-	.	.	.
